The results in this text go back to PubChem BioAssay (EPA / NIEHS).

Assay [1] can be described thus: CCTE_Padilla_ZF_Score.Edema: CCTE's 144 Hour Post-fertilization zebrafish Assay Score for Edema Malformation, Padilla Lab (AID 2284406). The essentials: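 Edema scored at 6 dpf by two blinded observers under a stereo microscope, in single outbred wild-type larvae exposed from 6-8 hpf in sealed wells (Hanks', 26C, 14:10 h light) and chemical-free after a 5 dpf rinse.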

A short description of assay [2]: CCTE_Padilla_ZF_Score.Spine: CCTE's 144 Hour Post-fertilization zebrafish Assay Score for Spine Malformation, Padilla Lab (AID 2284407). Put shortly:
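Spine malformation scored at 6 dpf by two independent blinded observers under stereomicroscope, after static sealed exposure from 6–8 hpf at 26C in Hanks' solution with rinse on 5 dpf. Positive-direction fit against DMSO control.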

Assay [3] in a line: CCTE_Padilla_ZF_Score.Swim_bladder: CCTE's 144 Hour Post-fertilization zebrafish Assay Score for Swim Bladder Malformation, Padilla Lab (AID 2284408). The essentials: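 Swim bladder inflation scored at 6 dpf by two blinded observers under a stereo microscope. Exposure ran from 6–8 hpf in sealed wells of 10% Hanks' at 26C, with rinsing at 5 dpf; DMSO served as baseline.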
The nature of assay [4]: CCTE_Padilla_ZF_Score.Position: CCTE's 144 Hour Post-fertilization zebrafish Assay Score for Position, Padilla Lab (AID 2284409). Put shortly: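 Wild-type zebrafish embryos (with chorions) exposed singly from 6–8 hpf in sealed wells of Hanks' solution at 26C, rinsed at 5 dpf. At 6 dpf, blinded assessors scored abnormal water-column position by brightfield stereomicroscopy, relative to DMSO.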

Assay [5] is described as follows: CCTE_Padilla_ZF_Score.Living: CCTE's 144 Hour Post-fertilization zebrafish Assay Score for Viability, Padilla Lab (AID 2284410).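 Note: larval death at 6 dpf judged by absent heartbeat or coagulation.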 Put shortly: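 Mortality at 6 dpf, judged as absent heartbeat or coagulation by two blinded observers, after sealed static exposure beginning at 6–8 hpf at 26C. Larvae were rinsed free of chemical at 5 dpf, and activity was fitted relative to DMSO.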

Assay [6] in a line: CCTE_Padilla_ZF_Score.General: CCTE's 144 Hour Post-fertilization zebrafish Assay Score for General Malformation, Padilla Lab (AID 2284411). The essentials: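 Malformation, death and hatching were scored at 6 dpf by two blinded observers under a stereo microscope. Embryos were dosed singly from 6-8 hpf in sealed plates of 10% Hanks' at 26C and rinsed on 5 dpf; DMSO baseline.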

Assay [7] is described as follows: CCTE_Padilla_ZF_Score.Tail: CCTE's 144 Hour Post-fertilization zebrafish Assay Score for Tail Malformation, Padilla Lab (AID 2284414). The essentials:
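Tail malformations were scored at 6 dpf by two blinded assessors under a stereo microscope. Chorionated embryos had been exposed from 6-8 hpf in sealed wells of 10% Hanks' at 26 C, then rinsed free of chemical at 5 dpf.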

A short description of assay [8]: CCTE_Padilla_ZF_Score.Blood_pooling: CCTE's 144 Hour Post-fertilization zebrafish Assay Score for Blood Pooling, Padilla Lab (AID 2284415). Put shortly:
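Blood pooling was scored at 6 dpf under a stereo microscope by two blinded assessors, fitted upward against DMSO. Single embryos were dosed at 6–8 hpf in 10% Hanks', kept sealed at 26C (14:10 h cycle) and rinsed at 5 dpf.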

Assay [9] can be described thus: CCTE_Padilla_ZF_Score.Any: CCTE's 144 Hour Post-fertilization zebrafish Assay Score for Any Mortality or Malformation, Padilla Lab (AID 2284416). Put shortly: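 Wild-type zebrafish embryos with chorions, one per well in 10% Hanks' from 6–8 hpf, dosed in sealed plates at 26 C, 14:10 h light:dark; rinsed at 5 dpf; blinded scoring at 6 dpf for death or malformation, versus DMSO.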

The test system of assay [10] is SRY-box transcription factor 17 (SOX17) Protein Expression, Deisenroth Lab, SOX17 (gene 64321). As to the kind of experiment: CCTE_Deisenroth_DEVTOX-GLR_Endo_SOX17: CCTE's DevTox GLR-Endo Assay Evaluation of SRY-box transcription factor 17 (SOX17) Protein Expression, Deisenroth Lab (AID 2284413). The essentials: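 Human RUES2-GLR cells carrying an inducible fluorescent reporter are differentiated in defined media for 48 h and dosed twice, 24 h apart. After fixation and nuclear staining, imaging yields SOX17+ cell percentage relative to 0.2% DMSO-treated differentiated cells.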

Assay [11] deals with Brachyury (BRA) Protein Expression, TBXT (gene 6862). As to the kind of experiment: CCTE_Deisenroth_DEVTOX-GLR_Endo_BRA: CCTE's DevTox GLR-Endo Assay Evaluation of Brachyury (BRA) Protein Expression, Deisenroth Lab (AID 2284417). The essentials:
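Read-out: BRA+ cell count divided by total cell count by high-content imaging (5 fields per well), expressed relative to 0.2% DMSO solvent control. RUES2-GLR cells dosed twice over a 48 h differentiation; concentrations 1 nM - 200 uM.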

A short description of assay [12]: CCTE_Deisenroth_DEVTOX-GLR_Endo_CellCount: Viability Assessment in CCTE's DevTox GLR-Endo Assay, Deisenroth Lab (AID 2284420). The essentials: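 Percent change in nuclear-stain cell counts versus 0.2% DMSO, from high-content imaging over 5 fields per well. Over a 48 h endoderm differentiation, RUES2-GLR cells received two doses 24 h apart across a 1 nM–200 uM series, with n=4.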

The subject of assay [13] is SRY-box transcription factor 17 (SOX17) Protein Expression, Deisenroth Lab, SOX17 (gene 64321). As to the kind of experiment: CCTE_Deisenroth_DEVTOX-GLR_Pluri_SOX17: CCTE's DevTox GLR-Pluri Assay Evaluation of SRY-box transcription factor 17 (SOX17) Protein Expression, Deisenroth Lab (AID 2284427; active = hit-call score of the fitted dose curve at least 0.9, where 1 is the maximum). The essentials: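 The endpoint is SOX17+ cells as a fraction of cell count, corrected for the 0.2% DMSO control and obtained by high-content fluorescence imaging of fixed cells. Cells were RUES2-GLR under a 48-hour endoderm differentiation, dosed twice at 24-hour intervals over 1 nM–200 uM.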

For assay [14], the system named is SRY-box transcription factor 2 (SOX2) Protein Expression, Deisenroth Lab, SOX2 (gene 6657). Put plainly: CCTE_Deisenroth_DEVTOX-GLR_Pluri_SOX2: CCTE's DevTox GLR-Pluri Assay Evaluation of SRY-box transcription factor 2 (SOX2) Protein Expression, Deisenroth Lab (AID 2284428). Put shortly: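 Percent SOX2+ cells (SOX2+ count per total cells, fluorescent imaging) in RUES2-GLR human pluripotent line, expressed relative to 0.2% DMSO. Compounds dosed twice at 24 h intervals during 48 h, 1 nM - 200 uM, 10 concentrations.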

Assay [15] has as its system Brachyury (BRA) Protein Expression, Deisenroth Lab, TBXT (gene 6862). Put plainly: CCTE_Deisenroth_DEVTOX-GLR_Pluri_BRA: CCTE's DevTox GLR-Pluri Assay Evaluation of Brachyury (BRA) Protein Expression, Deisenroth Lab (AID 2284429; active = hit-call score of the fitted dose curve at least 0.9, where 1 is the maximum). Put shortly:
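RUES2-GLR reporter line; 48 h mesoderm differentiation; two exposures, 24 h apart; 1 nM - 200 uM, 10 points; nuclear stain, high-content imaging, 5 fields/well; endpoint = %BRA+ cells of total count minus 0.2% DMSO; n=4.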

Assay [16] in a line: CCTE_Deisenroth_DEVTOX-GLR_Pluri_CellCount: Viability Assessment in CCTE's DevTox GLR-Pluri Assay Evaluation of Total Cell Counts, Deisenroth Lab (AID 2284430). Put shortly:
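Cytotoxicity readout: fluorescent nuclei counts by high-content imaging, expressed as percent change relative to 0.2% DMSO. Human RUES2-GLR pluripotent line differentiated 48 h, dosed twice at 24-h intervals across 1 nM - 200 uM (10 points).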

Assay [17] has as its system SRY-box transcription factor 2 (SOX2) Protein Expression, Deisenroth Lab, SOX2 (gene 6657). As to the kind of experiment: CCTE_Deisenroth_DEVTOX-GLR_Endo_SOX2: CCTE's DevTox GLR-Endo Assay Evaluation of SRY-box transcription factor 2 (SOX2) Protein Expression, Deisenroth Lab (AID 2284412; active = hit-call score of the fitted dose curve at least 0.9, where 1 is the maximum). The essentials: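 Endpoint is percent SOX2-positive cells (SOX2+ count/total cells) minus 0.2% DMSO control, from high-content imaging of fixed, nuclear-stained RUES2-GLR cells. Dosing twice at 24 h intervals over 48 h differentiation, 1 nM–200 uM in 10 points.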

Several values for one entry are separate records, joined by “and”; a condition that tells them apart may be missing. Identical values can stand only once. Inconclusive results are not listed. A structure can be active in one record and inactive in another. Activity calls are given as the source filed them. Rule for the calls, unless noted: active = hit-call score of the fitted dose curve at least 0.9, where 1 is the maximum; inactive = score below 0.9.

In the case of `O=C(O)C(F)(F)C(F)(F)C(F)(F)C(F)(F)C(F)(F)F`, the outcome in assay [1], in assay [2], in [3], in [4], in assay [5] and in [6] was inactive. In addition, the outcome in assay [7], in [8] and in assay [9] was inactive.
What is called AC50 is the concentration giving half of the maximal activity seen. For the molecule `Oc1c(Cl)c(Cl)c(Cl)c(Cl)c1Cl`, the AC50 in assay [6] is 0.681 µM (active).
As to `NS(=O)(=O)C(F)(F)C(F)(F)C(F)(F)C(F)(F)C(F)(F)C(F)(F)C(F)(F)C(F)(F)F`, the AC50 in assay [1] is 0.582 µM (active); in [3], 0.321 µM (active); in [5], 1.76 µM (active); in assay [6], 0.453 µM (active); in assay [9], 0.747 µM (active). The outcome in assay [2], in assay [4], in [7] and in [8] was inactive.
As to `O=C(O)C(F)(F)C(F)(F)C(F)(F)C(F)(F)C(F)(F)C(F)(F)C(F)(F)C(F)(F)F`, the AC50 was 30.6 µM (active) in assay [1]; 30 µM (active) in assay [3]; 88.1 µM (active) in assay [4]; 81.2 µM (active) in [5]; 31.2 µM (active) in assay [6]; 29.1 µM (active) in [9]. Moreover, the result in [2], in assay [7] and in assay [8] was inactive.
For `CC1=C2C[C@H]3[C@@H](CC=C4C[C@@H](O)CC[C@@]43C)[C@@H]2CC[C@]12O[C@@H]1C[C@H](C)CN[C@H]1[C@H]2C`, the result in [10], in [11], in assay [12], in assay [13], in [14] and in assay [15] was inactive. In assay [16], the call was inactive.
For the molecule `O=S(=O)(O)C(F)(F)C(F)(F)C(F)(F)C(F)(F)C(F)(F)C(F)(F)F`, the half-maximal activity concentration (AC50) in assay [1] was 29.6 µM (active); in assay [3], 38.9 µM (active); in assay [4] it was 87.5 µM (active); in [5] it was 88.7 µM (active); in assay [6] it was 83.7 µM (active); in [9], 36.4 µM (active) and 34.4 µM (active). For the same molecule, the call in assay [1], in [2], in assay [3], in assay [4], in [5] and in assay [6] was inactive. Moreover, the molecule was classed as inactive in [7] and in assay [8].
Take `C=CC(N)=O`: the outcome in [17], in assay [10], in assay [11], in assay [12], in assay [13] and in [14] was inactive. In addition, the call in assay [15] and in [16] was inactive.
`O=S(=O)(O)C(F)(F)C(F)(F)C(F)(F)C(F)(F)F`: the outcome in [1], in assay [2], in assay [3], in assay [4], in [5] and in [6] was inactive. In addition, the call in [7], in [8] and in assay [9] was inactive.
For the molecule `O=C(O)C(F)(F)C(F)(F)C(F)(F)C(F)(F)C(F)(F)C(F)(F)C(F)(F)C(F)(F)C(F)(F)F`, the molecule was classed as inactive in assay [1], in assay [2], in assay [4], in [7] and in [8]. Besides, the AC50 in assay [3] is 11.5 µM (active); in [5] it was 17.5 µM (active); in assay [6], 11.5 µM (active); in [9], 10.7 µM (active).
